SMILES strings stand for the structures. In all, about 69,000 compounds went through this assay and about 8,600 (12%) showed an effect of 50% or more. The full list was thinned out, with strong results kept by preference.

The assay has as its system Plasmodium berghei. The experiment in a line: Screen against P. berghei liver stage (PbLuc), transformed with Luciferase, at 10uM. The format is functional, HepG2. The following applies: tested at 10 uM.
As to `Cc1ccc(C2COCCN2C(=O)c2ccc(F)c(F)c2)o1` (stereo not given), the INHIBITION was 44.9%.

For the molecule `COc1cccc2ccn(CCC(=O)N3CCCC(C(=O)O)C3)c12` (stereo not given), the INHIBITION was -19.7%.

`O=C(c1ccoc1)N1CCCn2cnc(COCC3CC3)c2C1`: the INHIBITION worked out at 39.2%.

With `CCOC(=O)C1CCN(C(=O)CN2CCCC2c2cc(C)no2)CC1` (stereo not given), the INHIBITION is -15.1%.

`Cc1n[nH]c(C)c1NC(=O)CN1CCCC1Cn1cncn1` (stereo not given): the INHIBITION is 30%.

As to `CCN1CC2(CCC1=O)CCN(C(=O)c1ccc(C)cc1O)CC2`, the INHIBITION is on record as 18.6%.

As to `CCS(=O)(=O)N1CCC(c2nc3ccc(-c4ccccc4)cn3n2)CC1`, the INHIBITION is 31.8%.

Consider `Cc1nc(C2CCCN2CC(=O)NCCOc2ccccc2)no1` (stereo not given), for which the INHIBITION is on record as 50.4%.

As to `Cc1nn(CC(C)C)c(C)c1CC(=O)N1CCCC(NS(C)(=O)=O)C1` (stereo not given), the INHIBITION worked out at 17.1%.

Turning to `O=C(NCCOc1ccc(Cl)cn1)Nc1ccccn1`, the INHIBITION is recorded as -34.8%.

Take `COc1cc(C2(C(=O)N3CCN(CC(C)O)CC3)CC2)ccc1C` (stereo not given): the INHIBITION is given as -17.8%.

In the case of `O=S(=O)(Cc1ccc(Br)cc1)NCCO`, the INHIBITION is given as 28.5%.

Take `Cc1nn(C)c(N(C)C)c1CNCC(O)c1ccccc1F` (stereo not given): the INHIBITION is 25.1%.

As to `Cn1cc(C[C@H]2[C@@H](O)CCN2C(=O)c2ccc[nH]2)cn1`, the INHIBITION worked out at 4.27%.

With `COc1ccc(-n2cc3nc(N4CCCC4)[nH]cc-3c2=O)cc1Cl`, the INHIBITION is reported as 30.8%.

For `CC(C)CNc1nc(C(=O)/N=c2\[nH]nc(C(C)(C)C)s2)cs1`, the INHIBITION turned out to be 11.5%.

As to `CCn1ncc2c1CCCC2NCc1cscn1` (stereo not given), the INHIBITION is reported as 35.4%.

As for `O=C(Cc1csc(-c2ccsc2)n1)N1CCN(c2cnccn2)CC1`, the INHIBITION is given as -40.2%.

Turning to `Cc1cc(C(=O)NCc2ccnc(N3CCN(C)CC3)c2)no1`, the INHIBITION is reported as 17.34%.

Regarding `O=S1(=O)c2cnccc2OC(COc2ccccc2)CN1CC1CC1` (stereo not given), the INHIBITION was 22.2%.

For `CCN(CC)c1ccc(C(=O)N2CCCC(n3cncn3)C2)cn1` (stereo not given), the INHIBITION is -12.7%.

Regarding `Cc1cc(C(=O)N2CCC3(C2)CN(c2ccsc2)C(=O)CN3C)[nH]n1` (stereo not given), the INHIBITION was 46.2%.

For `CN1CCCC1CCNC(=O)Nc1ccccc1` (stereo not given), the INHIBITION is given as 27.3%.

Turning to `Cc1nonc1OCCNC(=O)COc1ccc(F)cc1F`, the INHIBITION came to 7.92%.

Turning to `COc1ccccc1C(C)(C)NC(=O)c1ccc(F)c(NC(C)=O)c1`, the INHIBITION was -47%.

Turning to `CCC(O)CN1CCN(C(=O)c2ccc3c(c2)COC3)CC1` (stereo not given), the INHIBITION is given as -9.37%.

On to `CCNc1nnc(SC(C(=O)NCc2cccnc2)C(C)C)s1` (stereo not given), for which the INHIBITION is -7.98%.

As to `Cc1cc(NC(=O)COC(=O)c2ccc(F)cc2Br)n(C)n1`, the INHIBITION is reported as 34.1%.

For the molecule `COc1ccc(CN2CCC3(CC2)NC(=O)CC3c2ccncc2)cc1` (stereo not given), the INHIBITION is reported as 30.7%.

As to `COCc1cc(NCc2ccccc2-n2cncn2)ncn1`, the INHIBITION is on record as 15.7%.

For `Cn1c(-c2ccc(F)cc2)cn2cc(C(=O)N3CCC(N)C3)nc2c1=O` (stereo not given), the INHIBITION stood at 24.4%.

As for `O=C(Cc1cccs1)Nc1cnn(C2CCOCC2)c1`, the INHIBITION turned out to be 71.3%.

As to `COc1ccc(C(O)CN2CC(n3cc(C)cn3)C2)cc1` (stereo not given), the INHIBITION is 57.2%.

For the molecule `O=C(CN1C(=O)CCC1=O)N1CCOCC1`, the INHIBITION stood at 59.8%.

With `CSCCc1ccc(NC(=O)NCc2ccnc(N(C)C)c2)cc1`, the INHIBITION came out at 72.85%.

Take `CC(C)c1noc(C(C)Nc2nccc(CCC(F)(F)F)n2)n1` (stereo not given): the INHIBITION turned out to be 29.6%.

With `CCS(=O)(=O)N1CCOC2(CCCN(c3ccc(C)nn3)C2)C1` (stereo not given), the INHIBITION amounted to 5.65%.

As for `CC(CCc1ccc(O)cc1)NC1CCN(S(C)(=O)=O)CC1` (stereo not given), the INHIBITION was found to be 55.5%.

Turning to `COCCc1ncc(CNC2(c3ccc(Cl)cc3Cl)CC2)cn1`, the INHIBITION turned out to be 34%.

Consider `CCc1ccc(-c2noc(Cn3nc(C(N)=O)ccc3=O)n2)cc1`, for which the INHIBITION is -16.3%.

With `CCn1nccc1CNC(=O)NC1CCCCC1`, the INHIBITION is 26.8%.

As to `CC(Cn1cccn1)C(=O)N1CCCN(Cc2cscn2)CC1` (stereo not given), the INHIBITION was -0.29%.

In the case of `COC[C@@]12CCO[C@@H]1CCN(Cc1ccc(C)s1)C2`, the INHIBITION was found to be 55.7%.

Take `FC(F)(F)c1n[nH]c2c1CN(CCc1ccccn1)CC2`: the INHIBITION is on record as 50%.

Turning to `COc1c(CNCc2cccc(CN(C)C)c2)c(C)nn1C`, the INHIBITION is on record as 35.3%.

For `Cc1cnc(C)c(N2CCC3(CCCN(C4CCOCC4)C3=O)C2)n1` (stereo not given), the INHIBITION is -30%.

`COCC(=O)N[C@@H]1CN(Cc2ccc3c(c2)OCCO3)C[C@H]1O`: the INHIBITION is given as 52%.

`Cc1nn(C)c(C)c1C1COCCN1c1ncnc2c(C)cccc12` (stereo not given): the INHIBITION stood at 28.6%.

As to `Cc1nnc(C2Cc3ccccc3CN2Cc2c(C)noc2C)o1` (stereo not given), the INHIBITION is 19.5%.

For `CCC(=O)NCC(=O)NCC1(c2c(F)cccc2F)CCCC1`, the INHIBITION is reported as -3.59%.

Regarding `CNc1nc(C(=O)N2CCn3nc(C(=O)OC)cc3C2)cs1`, the INHIBITION amounted to 9.16%.

As to `COc1ccccc1CN(Cc1cccnc1)Cc1c[nH]c(C)n1`, the INHIBITION is listed as 12%.

As to `CN(Cc1ncc(C(C)(C)C)o1)CC1CCCN1c1cccnn1` (stereo not given), the INHIBITION was 86.6%.

In the case of `Cc1cc(C)n(CCC(=O)N2CCC(Nc3cccnn3)CC2)n1`, the INHIBITION worked out at -16.75%.

On to `CC(C)OCCN1CCC(Nc2ncccn2)CC1`, for which the INHIBITION is recorded as 55.9%.

Regarding `CCN(Cc1nccs1)Cc1cc(Cl)ccc1OC`, the INHIBITION was found to be 15.3%.

For `COCCOc1ccc(NC(=O)N2CCOC(C(N)=O)C2)cc1F` (stereo not given), the INHIBITION is 15.9%.

In the case of `COc1cc(C)ccc1OCC(=O)NS(=O)(=O)c1cccnc1`, the INHIBITION is -16%.

With `O=C(C1CCOCC1)N1C[C@H]2CCC[C@@]2(COc2cccnc2)C1`, the INHIBITION was 23.6%.

For `CC1(C)OC(=O)N(CCCOc2ccc(F)cc2)C1=O`, the INHIBITION is listed as 10.7%.

Turning to `COCCOC(=O)N1CC2=CC(C)(C)COc3ccc(OC)c(c32)C1`, the INHIBITION is listed as -3.5%.

With `Cc1ccc(-n2cc(C(=O)NCc3nnc4n3CCCCC4)nn2)cc1`, the INHIBITION is listed as -21.2%.

As for `COc1ccc(CCNC(=O)C(C)Nc2cccc(C)c2C)cc1` (stereo not given), the INHIBITION came to 20.9%.

For the molecule `CNc1cc(C)nc(N2C[C@@H](C(=O)O)[C@H](C3CC3)C2)n1`, the INHIBITION amounted to 38.6%.

On to `CCOCCN1CCN(C(C)c2nc(C3CC3)no2)CC1` (stereo not given), for which the INHIBITION is 0.55%.

The values are drawn from ChEMBL document CHEMBL4513216, “Probing the Open Global Health Chemical Diversity Library for Multistage-Active Starting Points for Next-Generation Antimalarials” (ACS Infect Dis, 2020).
